# Experimental data as given in PubChem BioAssay (EPA / NIEHS).
# The source made the active and inactive calls. How the source made its calls: active means hit-call score of the fitted dose curve at least 0.9, where 1 is the maximum; inactive means score below 0.9.
# Test: ATG_M_06_CIS: Attagene CIS-FACTORIAL HepG2 Assay for M06 Transcription Factor (Internal Marker) (AID 2282950)
# Details: HepG2 Attagene CIS-FACTORIAL M06 internal marker reporter; actives raise or lower the signal
# Protocol: ATG_CIS is a cell-based, multiplexed-readout assay that uses HepG2, a human liver cell line, with measurements taken at 24 hours after chemical dosing in a 24-well plate.ATG_M_06_CIS is one of 52 assay component(s) measured or calculated from the ATG_CIS assay. It is designed to make measurements of mRNA induction, a form of inducible reporter, as detected with fluorescence intensity signals by Reverse transcription polymerase chain reaction (RT-PCR) and Capillary electrophoresis technology.Data from the assay component ATG_M_06_CIS was analyzed into 1 assay endpoint. This assay endpoint, ATG_M_06_CIS, was analyzed with bidirectional fitting relative to DMSO as the negative control and baseline of activity. Using a type of inducible reporter, measures of mRNA for gain or loss-of-signal activity can be used to understand the background control at the transcription factor-level as they relate to the gene . Furthermore, this assay endpoint can be referred to as a secondary readout, because this assay has produced multiple assay endpoints where this one serves a background control function. To generalize the intended target to other relatable targets, this assay endpoint is annotated to the background measurement intended target family, where the subfamily is internal marker.
# Human liver HepG2 cells are transiently transfected with multiple reporter transcription units (MRTUs) in 6-well plates using FuGene 6 reagent (Roche; 3 ml FuGene/1 mg DNA). The MRTU constructs are regulated by a cis-regulating element (promoter). […] A major difference between the CIS and TRANS system is that in CIS activities of endogenous TFs are measured, whereas the TRANS assay evaluates changes in activities of exogenous, chimeric NR-Gal4 proteins. […] At the end of 24 hour incubation, total RNA was isolated using TriZol reagent (Invitrogen). The isolated RNA is then reverse-transcribed using oligo(dT) primer and Mo-MLV reverse transcriptase (Invitrogen) with DNAse I (Ambion) treatment for 30 min. The one-tenth of the produced cDNA was amplified by PCR using Taq DNA polymerase (Invitrogen) and two reporter sequence-specific primers. The PCR products were fluorescently labeled by primer extension with 6-arboxyfluorescein (6-FAM) 5'-labeled reporter sequence-specific primer (2 min at 95 C, 20 s at 68 C and 10 min at 72 C) and these products were digested with 5U of HpaI (New England Biolabs) for 2h at 37 C. The fragments were purified using Qiaquick PCR columns (Qiagen), analyzed on an ABI 3130xL genetic analyzer (Applied Biosystems) with peak positions identified by using a set of X-rhodamine (ROX)-labeled MapMarker1000 molecular weight standards (BioVentures). The raw capillary electrophoresis data was processed using Attagraph software (Attagene).
row,SMILES,outcome
1,CCC(C)CO (stereo not given),inactive
2,C=CCOC(=O)CC(C)C,inactive
3,Cc1ccc2c(c1)OCC(=O)CO2,inactive
4,O=C=Nc1cccc2c(N=C=O)cccc12,inactive
5,CCN(CC)c1ccc(C=O)c(O)c1,inactive
6,CC(C)C(=O)OCc1ccccc1,inactive
7,COCCOCCC[Si](C)(O[Si](C)(C)C)O[Si](C)(C)C,inactive
8,CCN=c1cc2oc3cc(NCC)c(C)cc3c(-c3ccccc3C(=O)OCC)c-2cc1C,inactive
9,CCCCC(CC)COC(=O)c1ccc(N(C)C)cc1 (stereo not given),inactive
10,CC(C)CC=C(C=O)c1ccccc1,inactive
11,OCCC(O)CO (stereo not given),inactive
12,CCCCCCCCCCCCCC[P+](CCCC)(CCCC)CCCC,inactive
13,C=CC(=O)OCCC(F)(F)C(F)(F)C(F)(F)C(F)(F)F,inactive
14,Nc1c(Br)cc([N+](=O)[O-])cc1Br,inactive
15,O=S(=O)(O)CCC(F)(F)C(F)(F)C(F)(F)C(F)(F)F,inactive
16,Cc1cccc(C)n1,inactive
17,NCC(F)(F)C(F)(F)C(F)(F)C(F)(F)C(F)(F)C(F)(F)C(F)(F)C(F)(F)F,inactive
18,CCOC(OCC)OCC,inactive
19,O=C1C=CC(=O)N1c1ccc(Cc2ccc(N3C(=O)C=CC3=O)cc2)cc1,inactive
20,O=C(Cl)C(F)(F)C(F)(F)C(F)(F)C(F)(F)C(F)(F)C(F)(F)F,inactive

row,SMILES,outcome
1,CCOCOCC,inactive
2,Brc1ccccn1,inactive
3,COc1ccccc1C=O,inactive
4,FC(F)(F)C(F)(F)C(F)(F)C(F)(F)C(F)(F)C(F)(F)C(F)(F)CCI,inactive
5,CCC(=O)OC(C)c1ccccc1 (stereo not given),inactive
6,NC(=O)C(F)(F)C(F)(F)C(F)(F)C(F)F,inactive
7,CCOC(=O)CCC(C)=O,inactive
8,CCCCCCCCCCCC(=O)Cl,inactive
9,OCC(F)(F)C(F)(F)C(F)(F)CO,inactive
10,COC(=O)c1ccc(C=O)cc1,inactive
11,CCC/C=C/CO,inactive
12,C=C(C)CCCC,inactive
13,FC(F)(F)C(F)(F)C(F)(F)CC1CO1 (stereo not given),inactive
14,O=C(O)CCC(F)(F)C(F)(F)C(F)(F)C(F)(F)C(F)(F)C(F)(F)C(F)(F)F,inactive
15,Cc1cc(=O)[nH]c(C(C)C)n1,inactive
16,O=C(O)C(F)(F)OC(F)(F)C(F)(F)OC(F)(F)C(F)(F)OC(F)(F)F,inactive
17,COC(F)(C(F)F)C(F)(F)F (stereo not given),inactive
18,OC(O)C(F)(F)C(F)(F)F,inactive
19,C=CC(=O)OCC(F)(F)C(F)(F)C(F)(F)COC(=O)C=C,inactive
20,CCN(CC)c1ccc(N=Nc2ccccc2)cc1,inactive
